Experiment [1] concerns the target Cytochrome P450 2D6 (Homo sapiens) (UniProt P10635). The experiment can be described thus: Cytochrome P450 family 2 subfamily D member 6 (CYP2D6) small molecule antagonists: luciferase biochemical (cell-free) qHTS assay (AID 1645840; active = well fitted curve in the direction sought with a large enough effect in the repeat runs; an effect the other way counts as inactive or inconclusive; note: nearly all actives have a fitted effect of over 55% in size; note: potency is the fitted concentration of half-maximal effect). The method in brief: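 P450-Glo luminescent screen: recombinant CYP2D6 enzyme–proluciferin substrate mix preincubated with compound 10 min at room temperature, then NADPH regeneration added for 1 h at room temperature. Detection reagent added for 20 min; luciferin light read as relative luminescence units.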

Experiment [2] in a line: Primary qHTS for inhibitors of nuclear receptor binding SET domain protein 2 (NSD2) in an isogenic RCH-ACV NSD2 p.E1099K mutant (9B) (AID 1645876). For activity change, negative = viability loss: % is set by controls: 0 for no effect and ±100 for the full control effect. Note: nearly all actives have a fitted effect of over 70% in size. Note: potency is the fitted concentration of half-maximal effect. A general note: qHTS replaces the single test concentration by a dilution series.
Experiment [3] in a line: Primary qHTS for inhibitors of nuclear receptor binding SET domain protein 2 (NSD2) in an RCH-ACV wild type WT cells (2C) (AID 1645877). For activity change, negative = cell killing: % is set by controls: 0 for no effect and ±100 for the full control effect. Note: nearly all actives have a fitted effect of over 70% in size. Note: potency is the fitted concentration of half-maximal effect.
Experiment [4] deals with Catechol O-methyltransferase (Homo sapiens) (UniProt P21964). Put plainly: Confirmatory Screen for Target Class Profiling of Small Molecule Inhibitors of Methyltransferases (AID 1745852). Conditions: MTase-Glo luminescence, SAH detection, recombinant enzyme; measured here: COMT max response; stronger effect = lower value.
Experiment [5] deals with Cytochrome P450 2C9 (Homo sapiens) (UniProt P11712). The experiment can be described thus: Cytochrome P450 family 2 subfamily C member 9 (CYP2C9) small molecule antagonists: luciferase biochemical (cell-free) qHTS assay (AID 1645842; active = well fitted curve in the direction sought with a large enough effect in the repeat runs; an effect the other way counts as inactive or inconclusive; note: nearly all actives have a fitted effect of over 55% in size; note: potency is the fitted concentration of half-maximal effect). The method in brief: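 Luminescence, after 20 min with luciferin detection reagent, reflected CYP2C9 turnover during a 1 h NADPH-driven reaction at 37C. Enzyme-substrate mix contained 0.4% bovine serum albumin and was preincubated with compound 10 min at room temperature.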

Data on 40 compounds can be found in PubChem BioAssay (NCATS).

Where “and” joins values, the source holds several entries; their conditions need not be identical. Identical values can stand only once. Inconclusive results are not listed. Calls of active or inactive are those of the source. Unless noted, calls come from the whole dose curve; as a rule, active = well fitted curve in the direction sought with a large enough effect; inconclusive = small, poorly fitted or top-dose-only effect, or another doubt; inactive = no such curve, though single readings can be large; an effect the other way counts as inactive or inconclusive.

Cytochrome P450 2D6 (Homo sapiens), sequence (P10635 whole entry, looked up): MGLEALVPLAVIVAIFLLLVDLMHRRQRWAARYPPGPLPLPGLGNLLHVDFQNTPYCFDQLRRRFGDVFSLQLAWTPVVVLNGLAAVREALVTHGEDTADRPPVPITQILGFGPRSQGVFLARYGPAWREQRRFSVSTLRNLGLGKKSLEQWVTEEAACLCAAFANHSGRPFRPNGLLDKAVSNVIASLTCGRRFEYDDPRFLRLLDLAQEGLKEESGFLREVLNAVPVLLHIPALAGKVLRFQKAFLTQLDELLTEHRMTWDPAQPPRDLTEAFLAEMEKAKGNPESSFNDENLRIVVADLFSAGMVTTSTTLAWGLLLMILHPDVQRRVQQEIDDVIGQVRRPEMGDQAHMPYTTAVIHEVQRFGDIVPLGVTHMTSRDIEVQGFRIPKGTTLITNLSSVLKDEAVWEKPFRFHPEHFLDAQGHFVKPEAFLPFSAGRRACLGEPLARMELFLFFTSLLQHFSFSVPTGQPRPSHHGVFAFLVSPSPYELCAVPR
Catechol O-methyltransferase (Homo sapiens), sequence (P21964 whole entry, looked up): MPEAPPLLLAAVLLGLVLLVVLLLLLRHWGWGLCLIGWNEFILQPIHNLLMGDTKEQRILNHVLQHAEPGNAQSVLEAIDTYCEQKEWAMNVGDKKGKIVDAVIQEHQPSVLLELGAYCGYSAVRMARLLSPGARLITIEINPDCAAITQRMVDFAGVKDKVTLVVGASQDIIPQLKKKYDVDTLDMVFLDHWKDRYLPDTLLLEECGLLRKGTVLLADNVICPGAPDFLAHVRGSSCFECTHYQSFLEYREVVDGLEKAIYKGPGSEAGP
Cytochrome P450 2C9 (Homo sapiens), sequence (P11712 whole entry, looked up): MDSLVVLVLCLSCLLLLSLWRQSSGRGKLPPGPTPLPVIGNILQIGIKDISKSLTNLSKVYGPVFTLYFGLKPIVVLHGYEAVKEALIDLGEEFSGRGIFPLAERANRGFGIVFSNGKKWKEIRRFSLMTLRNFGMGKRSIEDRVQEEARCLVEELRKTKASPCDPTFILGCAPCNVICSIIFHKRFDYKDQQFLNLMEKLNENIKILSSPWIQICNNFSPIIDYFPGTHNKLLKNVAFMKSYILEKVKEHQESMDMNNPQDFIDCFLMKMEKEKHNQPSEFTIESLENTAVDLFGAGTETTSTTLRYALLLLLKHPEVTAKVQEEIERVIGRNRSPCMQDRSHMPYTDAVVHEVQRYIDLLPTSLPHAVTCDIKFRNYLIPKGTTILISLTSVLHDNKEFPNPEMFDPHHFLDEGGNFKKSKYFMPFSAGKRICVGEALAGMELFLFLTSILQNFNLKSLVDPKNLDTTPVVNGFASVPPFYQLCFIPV

Consider `Cc1[nH]c2ccccc2c1CCNC(=O)c1ccccc1F`, for which the Potency in experiment [1] is 21.3 µM (active). Moreover, the Potency entry in experiment [2] and in experiment [3] was “inactive” throughout.
On to `Nc1nc2c(c(N3CCNCC3)n1)CCC1=C2[C@@H]2CCCC[C@@H]2O1`, for which the Potency in experiment [1] is 19 µM (active); in experiment [3], 16.3 µM (active).
For the compound `Cc1ncc(CCCN(C)C)cc1Nc1ncc2c(n1)-c1ccc(C(F)(F)F)cc1NC(=S)C2`, the Potency is 13.5 µM (active) in experiment [1], 91.6 nM (active) in experiment [2] and 0.129 µM (active) in experiment [3]. Moreover, in experiment [4], the activity was -3.05%.
Take `CN(c1ccccc1CNc1nc(Nc2ccc3c(c2)CC(=O)N3)ncc1C(F)(F)F)S(C)(=O)=O`: the Potency in experiment [1] is 23.9 µM (active); in experiment [2], 1290 nM (active); in experiment [3] it was 1.03 µM (active). Further, the activity in experiment [4] was -5.57%.
In the case of `C=CC(=O)Nc1cc(Nc2ncc(Cl)c(-c3c[nH]c4ccccc34)n2)c(OC)cc1N(C)CCN(C)C`, in experiment [5], the Potency was 9.52 µM (active).
Consider `Cc1ccc(S(=O)(=O)Cc2nc(-c3ccc(C(=O)NCc4cccnc4)cc3)oc2C)cc1`, for which the Potency entry in experiment [1] was “inactive”. Further, the figures for the Potency in experiment [2] and in experiment [3] were 13.2 nM (active) and 0.0186 µM (active), respectively.
With `c1ccc(-c2csc(N3CCOCC3)n2)cc1`, the Potency entry in experiment [1], in experiment [2] and in experiment [3] was “inactive” each time.
As for `O=C(c1cn(Cc2cncn2Cc2ccc(Br)cc2)cc1-c1cccc2ccccc12)N1CCOCC1`, the Potency was 10.7 µM (active) in experiment [1], 1830 nM (active) in experiment [2] and 1.15 µM (active) in experiment [3].
On to `Cc1cc(N2CCN([C@@H]3CN[C@H](C(=O)N4CCSC4)C3)CC2)n(-c2ccccc2)n1`, for which the Potency result in experiment [5] is “inactive”.
In the case of `C[C@@H](O)[C@H](NC(=O)c1ccc(C#Cc2ccc(CN3CCOCC3)cc2)cc1)C(=O)NO`, the Potency entry in experiment [1] and in experiment [3] was “inactive” each time.
Take `NC(=O)Nc1cc(-c2cccc(F)c2)sc1C(=O)NC1CCCNC1` (configuration not stated): in experiment [1], the Potency result is “inactive”. Moreover, the figures for the Potency in experiment [2] and in experiment [3] were 72.8 nM (active) and 0.0817 µM (active), respectively.
The matching figures for `O=C(O)[C@H](Cc1ccc(Nc2nccc3ccncc23)cc1)NC1=C(Br)C(=O)C12CCCCC2`: “inactive”, “inactive” and “inactive”.
Consider `CC(=O)SCC(=O)c1ccc(NS(=O)(=O)c2ccc(OCCCN(C)C)cc2)nc1`, for which, in experiment [1], the Potency result was “inactive”. Moreover, the figures for the Potency in experiment [2] and in experiment [3] were 1290 nM (active) and 1.15 µM (active), respectively.
For the compound `CN(C)C(=O)NC1CCC(CCN2CCN(c3cccc(Cl)c3Cl)CC2)CC1` (configuration not stated), the Potency in experiment [1] is 12 µM (active). Further, the activity change, negative = viability loss in experiment [2] was 3.61% [at 9.23 µM] (inactive). Besides, in experiment [3], the activity change, negative = cell killing is 2.1% [at 9.23 µM] (inactive).
Consider `CC(C)[C@@H]1C(=O)N(S(C)(=O)=O)[C@@H]2CCN(C(=O)/C=C/CN3CCCCC3)[C@H]21`, for which the Potency entry in experiment [1], in experiment [2] and in experiment [3] was “inactive” throughout.
Take `O=C(NCC(O)CO)c1ccncc1Nc1ccc(I)cc1F` (configuration not stated): in experiment [5], the Potency was 16.9 µM (active).
As to `CCOC(=O)CCN(C(=O)c1ccc2c(c1)nc(CNc1ccc(C(=N)N)cc1)n2C)c1ccccn1`, the Potency entry in experiment [1], in experiment [2] and in experiment [3] was “inactive” throughout. Also, the activity in experiment [4] is -3.92%.
As to `C=CC(=O)Nc1cccc(Nc2nc(Nc3ccc(N4CCN(C(C)=O)CC4)cc3OC)ncc2C(F)(F)F)c1`, the Potency entry in experiment [1] is “inactive”. Besides, the Potency in experiment [2] is 3.65 µM (active) and 4.17 µM (active); in experiment [3] it was 2.9 µM (active).
Regarding `Cc1noc(=O)c2ccc(NC(=O)C(O)(CC(C)(C)c3cccc4c3OCC4)C(F)(F)F)cc12` (configuration not stated), the Potency result in experiment [5] was “inactive”.
For `CN(C)c1nc(NC2CCC(NC(=O)c3ccc(F)c(F)c3)CC2)nc2ccccc12` (configuration not stated), the Potency in experiment [1] was 5.35 µM (active); in experiment [2] it was 6490 nM (active); in experiment [3], 6.49 µM (active). The activity in experiment [4] was -11.9%.
As for `Cc1ccc(Cc2c(C)nc3nc(SCC(=O)NCCN4CCNCC4)nn3c2C)cc1`, the Potency entry in experiment [1], in experiment [2] and in experiment [3] was “inactive” throughout.
For the compound `CCCCOC(=O)NC(=O)C1c2ccccc2Oc2ccccc21`, the Potency entry in experiment [1], in experiment [2] and in experiment [3] was “inactive” each time.
As to `Nc1nc(-n2cc(C(=O)O)c(=O)c3cc(F)c(N4CC(O)C4)c(Cl)c32)c(F)cc1F`, the Potency entry in experiment [1], in experiment [2] and in experiment [3] was “inactive” throughout. Moreover, the activity in experiment [4] is -21.4%.
For `CCOc1cc(N2CCC(O)CC2)ccc1Nc1ncc2c(n1)N(C1CCCC1)CCC(=O)N2C`, the Potency entry in experiment [1] was “inactive”. The Potency was 2050 nM (active) in experiment [2] and 1.83 µM (active) in experiment [3].
Consider `CC(C)c1cc(CNc2nc(Nc3cc(C4CC4)[nH]n3)cc(N3CCN(C)CC3)n2)on1`, for which the Potency was 2.68 µM (active) in experiment [1]; 64.9 nM (active) and 525 nM (active) in experiment [2]; 29 nM (active) and 66.1 nM (active) in experiment [3]. Further, the activity in experiment [4] is -7.12%.
On to `COc1cc(C(=O)NC2CCN(C)CC2)c(F)cc1Nc1ncc2c(n1)N(C1CCCC1)CC(F)(F)C(=O)N2C`, for which the Potency result in experiment [1] was “inactive”. For the same compound, the Potency in experiment [2] is 59 nM (active); in experiment [3], 0.0833 µM (active).
For the compound `CC(C)C(CO)Nc1nc(Nc2ccc(C(=O)O)c(Cl)c2)c2ncn(C(C)C)c2n1` (configuration not stated), the Potency result in experiment [1], in experiment [2] and in experiment [3] was “inactive” each time.
For the compound `O=C(O)Cc1ccc2oc(-c3ccc(NC(=O)/C=C/c4ccc(Br)cc4)c(F)c3)nc2c1`, the Potency entry in experiment [1], in experiment [2] and in experiment [3] was “inactive” in each case.
As to `O=c1[nH]ccc2cc(OC3CCNCC3)ccc12`, in experiment [5], the Potency result was “inactive”.
Take `Cc1cnc(NC(=O)Nc2cc(Br)c(C)cc2OCC2CNCCO2)cn1` (configuration not stated): the Potency was 12 µM (active) in experiment [1], 649 nM (active) in experiment [2] and 0.578 µM (active) in experiment [3].
Turning to `COc1cc(NC(=O)Nc2cccc(CNC(=O)O[C@H]3CCOC3)c2)ccc1-c1cnco1`, the Potency is 0.338 µM (active) in experiment [1], 459 nM (active) in experiment [2] and 0.728 µM (active) in experiment [3]. For the same compound, the activity in experiment [4] was -5.78%.
As for `CCNC(=O)Nc1ccc(-c2nc3c(c(N4CCOC[C@@H]4C)n2)CCN(c2ncccn2)C3)cc1`, the Potency in experiment [1] was 10.7 µM (active); in experiment [2], 72.8 nM (active); in experiment [3] it was 0.103 µM (active).
In the case of `COC(=O)CCSCc1ccc(-c2onc(C)c2NC(=O)OC(C)c2ccccc2Cl)cc1` (configuration not stated), the Potency in experiment [1] is 2.68 µM (active). Besides, the Potency result in experiment [2] and in experiment [3] was “inactive” in each case.
Turning to `CCOC(=O)c1sc(NC(=O)[C@H](C(C)C)n2c(=O)[nH]c3ccccc3c2=O)nc1C`, in experiment [5], the Potency was 4.77 µM (active).
Take `Nc1nc(Nc2ccc(S(N)(=O)=O)cc2)n(C(=S)Nc2c(F)cccc2F)n1`: the Potency in experiment [1] is 10.7 µM (active). For the same compound, the Potency entry in experiment [2] and in experiment [3] was “inactive” in each case.
For the compound `O=C(NCc1ccc(S(=O)(=O)c2cc(F)cc(F)c2)cc1)c1ccc2nccn2c1`, the Potency result in experiment [5], in experiment [2] and in experiment [3] was “inactive” each time.
For the compound `C[C@H](Oc1ccc(S(C)(=O)=O)cc1C(=O)N1CCN(c2ncc(C(F)(F)F)cc2F)CC1)C(F)(F)F`, the Potency in experiment [5] is 6.74 µM (active).
As to `CC(C)(C)NC(=O)[C@@H](c1cccnc1)N(C(=O)c1ccco1)c1ccc(C(C)(C)C)cc1`, the Potency in experiment [5] is 5.35 µM (active).
As for `C[C@@H]([C@@H](O)c1ccc(O)cc1)N1CCC(O)(c2ccccc2)CC1`, the Potency entry in experiment [5], in experiment [2] and in experiment [3] was “inactive” in each case.
Turning to `O=S(=O)(c1ccccc1)c1cnc2c(N3CCNCC3)cccc2c1`, the Potency in experiment [5] was 0.338 µM (active).
